These results are taken from ChEMBL document CHEMBL1961873, “Compounds: GSK PKIS; Assays: Nanosyn kinase panel” (2012).

The target of assay [1] is Dual specificity protein kinase CLK3 (Homo sapiens) (UniProt P49761). Conditions: at 1 µM.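 Note: each value is the mean inhibition of CLK3.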
The target in assay [2] is Dual specificity tyrosine-phosphorylation-regulated kinase 1A (Homo sapiens) (UniProt Q13627). Conditions: at 0.1 µM.
Assay [3] shares this target. As to conditions: at 1 µM.
For assay [4], the target named is Dual specificity tyrosine-phosphorylation-regulated kinase 1B (Homo sapiens) (UniProt Q9Y463). As to conditions: at 0.1 µM.
Assay [5] has the same target. As to conditions: at 1 µM.
Assay [6] concerns the target T1, Dual specificity tyrosine-phosphorylation-regulated kinase 2 (Homo sapiens) (UniProt Q92630).
T1 sequence (whole entry): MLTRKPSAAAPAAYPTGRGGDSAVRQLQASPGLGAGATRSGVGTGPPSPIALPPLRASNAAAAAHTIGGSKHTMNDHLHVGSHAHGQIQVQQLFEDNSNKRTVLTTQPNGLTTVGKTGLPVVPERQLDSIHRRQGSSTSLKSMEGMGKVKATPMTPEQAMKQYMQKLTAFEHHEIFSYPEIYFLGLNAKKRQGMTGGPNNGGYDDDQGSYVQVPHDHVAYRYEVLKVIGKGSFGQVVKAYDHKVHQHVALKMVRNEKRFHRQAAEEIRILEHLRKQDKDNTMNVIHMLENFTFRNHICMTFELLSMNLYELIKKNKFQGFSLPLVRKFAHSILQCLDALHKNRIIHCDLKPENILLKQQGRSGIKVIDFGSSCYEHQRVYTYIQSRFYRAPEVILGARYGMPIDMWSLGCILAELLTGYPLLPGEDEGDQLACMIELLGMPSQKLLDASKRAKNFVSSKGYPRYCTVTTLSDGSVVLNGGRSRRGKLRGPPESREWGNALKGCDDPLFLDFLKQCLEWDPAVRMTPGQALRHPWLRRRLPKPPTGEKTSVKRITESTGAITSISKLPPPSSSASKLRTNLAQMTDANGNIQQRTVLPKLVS
Conditions: at 0.1 µM.

Assay [7] deals with T1, Dual specificity tyrosine-phosphorylation-regulated kinase 2 (Homo sapiens). Conditions: at 1 µM.
Assay [8] concerns the target Glycogen synthase kinase-3 alpha (Homo sapiens) (UniProt P49840). As to conditions: at 0.1 µM.
The target is the same in assay [9]. As to conditions: at 1 µM.
In assay [10] the target is Glycogen synthase kinase-3 beta (Homo sapiens) (UniProt P49841). As to conditions: at 0.1 µM.
Assay [11] shares this target. Conditions: at 1 µM.
Assay [12] deals with Homeodomain-interacting protein kinase 1 (Homo sapiens) (UniProt Q86Z02). As to conditions: at 0.1 µM.
For assay [13] the target is unchanged. As to conditions: at 1 µM.
Assay [14] deals with T2, Homeodomain-interacting protein kinase 4 (Homo sapiens) (UniProt Q8NE63).
T2 sequence (whole entry): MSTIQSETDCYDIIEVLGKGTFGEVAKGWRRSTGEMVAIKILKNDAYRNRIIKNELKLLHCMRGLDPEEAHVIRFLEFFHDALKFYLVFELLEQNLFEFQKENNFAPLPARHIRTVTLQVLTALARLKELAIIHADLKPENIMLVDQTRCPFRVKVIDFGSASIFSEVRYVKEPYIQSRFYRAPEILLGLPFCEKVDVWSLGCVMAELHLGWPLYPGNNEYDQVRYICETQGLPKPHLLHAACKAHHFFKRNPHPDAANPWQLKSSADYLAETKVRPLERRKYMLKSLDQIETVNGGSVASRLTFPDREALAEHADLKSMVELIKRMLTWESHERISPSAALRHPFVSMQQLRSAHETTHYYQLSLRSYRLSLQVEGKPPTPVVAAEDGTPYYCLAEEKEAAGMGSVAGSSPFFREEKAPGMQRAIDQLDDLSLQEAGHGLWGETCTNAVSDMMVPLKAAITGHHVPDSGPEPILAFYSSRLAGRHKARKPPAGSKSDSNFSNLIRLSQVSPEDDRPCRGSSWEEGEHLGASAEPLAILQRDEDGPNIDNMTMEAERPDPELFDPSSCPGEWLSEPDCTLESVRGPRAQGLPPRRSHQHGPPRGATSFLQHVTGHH
Conditions: at 0.1 µM.

Assay [15] addresses T2, Homeodomain-interacting protein kinase 4 (Homo sapiens). As to conditions: at 1 µM.
Assay [16] concerns the target Mitogen-activated protein kinase 9 (Homo sapiens) (UniProt P45984). Conditions: at 0.1 µM.
For assay [17] the target is unchanged. As to conditions: at 1 µM.
Assay [18] addresses Mitogen-activated protein kinase 1 (Homo sapiens) (UniProt P28482). As to conditions: at 0.1 µM.
Assay [19] shares this target. Conditions: at 1 µM.
Assay [20] concerns the target Mitogen-activated protein kinase 3 (Homo sapiens) (UniProt P27361). Conditions: at 0.1 µM.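 Note: each value is a mean inhibition figure.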

Dual specificity protein kinase CLK3 (Homo sapiens), sequence (P49761 whole entry, looked up): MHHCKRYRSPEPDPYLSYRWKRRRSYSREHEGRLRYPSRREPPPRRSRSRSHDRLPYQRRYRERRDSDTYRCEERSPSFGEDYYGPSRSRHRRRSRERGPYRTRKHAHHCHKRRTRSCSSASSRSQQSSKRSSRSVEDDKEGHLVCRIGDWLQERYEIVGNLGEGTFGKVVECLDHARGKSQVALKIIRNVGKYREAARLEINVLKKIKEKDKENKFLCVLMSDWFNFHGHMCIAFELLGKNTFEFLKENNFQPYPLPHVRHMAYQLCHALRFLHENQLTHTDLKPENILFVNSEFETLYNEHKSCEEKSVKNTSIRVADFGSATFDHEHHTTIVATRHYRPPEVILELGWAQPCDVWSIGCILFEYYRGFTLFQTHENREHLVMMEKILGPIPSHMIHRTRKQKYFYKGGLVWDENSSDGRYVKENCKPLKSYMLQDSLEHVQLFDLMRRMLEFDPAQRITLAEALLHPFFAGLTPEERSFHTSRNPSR
Homeodomain-interacting protein kinase 1 (Homo sapiens), sequence (Q86Z02 whole entry, looked up): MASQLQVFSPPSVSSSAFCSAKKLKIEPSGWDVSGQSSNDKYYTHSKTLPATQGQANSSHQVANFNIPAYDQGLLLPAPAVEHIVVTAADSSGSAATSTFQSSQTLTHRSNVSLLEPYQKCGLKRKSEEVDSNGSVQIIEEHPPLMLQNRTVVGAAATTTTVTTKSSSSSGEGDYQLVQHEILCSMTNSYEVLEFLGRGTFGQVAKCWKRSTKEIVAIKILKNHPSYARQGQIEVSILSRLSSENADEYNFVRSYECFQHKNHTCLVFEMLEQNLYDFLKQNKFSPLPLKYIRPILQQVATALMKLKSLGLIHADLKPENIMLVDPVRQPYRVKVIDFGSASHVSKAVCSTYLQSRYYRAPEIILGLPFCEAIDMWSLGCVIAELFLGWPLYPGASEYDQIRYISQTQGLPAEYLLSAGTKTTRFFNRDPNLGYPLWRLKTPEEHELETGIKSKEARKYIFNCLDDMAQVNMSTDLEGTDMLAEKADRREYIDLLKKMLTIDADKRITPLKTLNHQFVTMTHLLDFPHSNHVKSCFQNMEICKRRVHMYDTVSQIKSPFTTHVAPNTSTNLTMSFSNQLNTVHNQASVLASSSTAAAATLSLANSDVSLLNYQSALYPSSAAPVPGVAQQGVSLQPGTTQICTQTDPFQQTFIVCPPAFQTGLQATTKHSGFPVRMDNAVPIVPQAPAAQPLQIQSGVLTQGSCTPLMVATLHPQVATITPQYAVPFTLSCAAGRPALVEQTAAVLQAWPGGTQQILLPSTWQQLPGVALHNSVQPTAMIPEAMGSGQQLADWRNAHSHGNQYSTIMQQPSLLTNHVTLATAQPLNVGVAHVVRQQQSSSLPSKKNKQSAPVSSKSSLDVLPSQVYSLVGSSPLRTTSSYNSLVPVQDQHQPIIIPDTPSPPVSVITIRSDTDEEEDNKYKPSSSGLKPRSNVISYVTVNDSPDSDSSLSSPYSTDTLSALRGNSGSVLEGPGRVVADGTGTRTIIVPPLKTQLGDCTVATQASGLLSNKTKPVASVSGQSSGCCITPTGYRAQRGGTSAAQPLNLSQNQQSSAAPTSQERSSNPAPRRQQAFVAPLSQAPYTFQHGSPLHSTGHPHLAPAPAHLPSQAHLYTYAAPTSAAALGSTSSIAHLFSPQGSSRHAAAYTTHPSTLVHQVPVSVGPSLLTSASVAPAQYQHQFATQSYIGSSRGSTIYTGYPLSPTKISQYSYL
Mitogen-activated protein kinase 9 (Homo sapiens), sequence (P45984 whole entry, looked up): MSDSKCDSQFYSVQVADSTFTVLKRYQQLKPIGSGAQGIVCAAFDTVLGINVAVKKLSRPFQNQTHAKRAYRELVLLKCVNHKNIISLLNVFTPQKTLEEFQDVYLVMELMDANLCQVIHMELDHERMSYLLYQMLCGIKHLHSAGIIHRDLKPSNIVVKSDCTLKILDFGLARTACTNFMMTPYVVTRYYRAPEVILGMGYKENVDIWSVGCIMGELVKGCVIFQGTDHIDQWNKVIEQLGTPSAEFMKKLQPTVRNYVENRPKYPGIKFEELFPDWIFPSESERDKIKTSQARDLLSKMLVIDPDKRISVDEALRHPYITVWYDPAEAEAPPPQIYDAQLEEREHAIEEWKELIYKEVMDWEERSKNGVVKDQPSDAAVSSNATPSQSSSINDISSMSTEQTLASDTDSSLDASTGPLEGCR
Mitogen-activated protein kinase 3 (Homo sapiens), sequence (P27361 whole entry): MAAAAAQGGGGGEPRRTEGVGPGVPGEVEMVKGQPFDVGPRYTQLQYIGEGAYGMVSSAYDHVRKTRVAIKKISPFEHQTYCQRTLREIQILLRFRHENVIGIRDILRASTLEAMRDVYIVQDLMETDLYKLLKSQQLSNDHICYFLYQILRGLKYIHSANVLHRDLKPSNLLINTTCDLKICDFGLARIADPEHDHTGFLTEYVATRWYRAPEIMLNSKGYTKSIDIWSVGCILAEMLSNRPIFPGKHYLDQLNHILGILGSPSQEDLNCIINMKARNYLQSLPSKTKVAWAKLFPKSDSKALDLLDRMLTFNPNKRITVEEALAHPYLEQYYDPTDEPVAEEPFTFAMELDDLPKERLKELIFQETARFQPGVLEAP
Mitogen-activated protein kinase 1 (Homo sapiens), sequence (P28482 whole entry): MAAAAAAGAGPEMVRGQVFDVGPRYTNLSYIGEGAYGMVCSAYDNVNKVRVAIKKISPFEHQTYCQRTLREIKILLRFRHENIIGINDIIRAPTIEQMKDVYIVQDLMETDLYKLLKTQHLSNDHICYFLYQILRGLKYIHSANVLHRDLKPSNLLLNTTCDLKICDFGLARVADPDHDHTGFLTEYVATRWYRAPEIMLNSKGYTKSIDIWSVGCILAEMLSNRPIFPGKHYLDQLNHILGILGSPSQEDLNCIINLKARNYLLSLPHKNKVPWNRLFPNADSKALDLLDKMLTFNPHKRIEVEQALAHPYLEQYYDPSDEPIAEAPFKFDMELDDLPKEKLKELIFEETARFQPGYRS
Glycogen synthase kinase-3 beta (Homo sapiens), sequence (P49841 whole entry, looked up): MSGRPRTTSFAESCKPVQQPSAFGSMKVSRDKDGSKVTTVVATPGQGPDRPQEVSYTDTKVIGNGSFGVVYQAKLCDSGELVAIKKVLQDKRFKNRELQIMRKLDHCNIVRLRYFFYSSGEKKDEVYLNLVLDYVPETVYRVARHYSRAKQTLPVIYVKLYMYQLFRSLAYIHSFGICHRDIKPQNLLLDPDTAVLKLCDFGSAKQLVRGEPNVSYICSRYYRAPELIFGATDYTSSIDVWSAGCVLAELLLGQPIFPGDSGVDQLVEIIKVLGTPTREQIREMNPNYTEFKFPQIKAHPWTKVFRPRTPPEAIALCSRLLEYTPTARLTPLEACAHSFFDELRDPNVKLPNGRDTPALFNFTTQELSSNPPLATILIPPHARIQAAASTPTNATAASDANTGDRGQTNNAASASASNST
Dual specificity tyrosine-phosphorylation-regulated kinase 1B (Homo sapiens), sequence (Q9Y463 whole entry, looked up): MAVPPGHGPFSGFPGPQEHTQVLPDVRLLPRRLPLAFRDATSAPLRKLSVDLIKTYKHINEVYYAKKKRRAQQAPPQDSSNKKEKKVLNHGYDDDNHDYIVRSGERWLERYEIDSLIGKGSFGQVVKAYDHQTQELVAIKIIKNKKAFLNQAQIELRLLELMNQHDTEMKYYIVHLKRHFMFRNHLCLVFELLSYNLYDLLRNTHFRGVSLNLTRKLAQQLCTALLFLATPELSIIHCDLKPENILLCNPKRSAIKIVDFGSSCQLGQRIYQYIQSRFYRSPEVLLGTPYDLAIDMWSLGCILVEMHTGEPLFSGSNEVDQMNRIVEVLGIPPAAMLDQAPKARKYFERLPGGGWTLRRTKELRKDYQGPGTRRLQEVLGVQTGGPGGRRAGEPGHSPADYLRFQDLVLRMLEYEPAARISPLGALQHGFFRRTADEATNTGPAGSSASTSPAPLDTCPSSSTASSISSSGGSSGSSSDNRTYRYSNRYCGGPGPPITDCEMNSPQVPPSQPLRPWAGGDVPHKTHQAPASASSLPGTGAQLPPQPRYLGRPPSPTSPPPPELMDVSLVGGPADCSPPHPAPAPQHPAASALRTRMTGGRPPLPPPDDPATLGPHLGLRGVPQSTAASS
Glycogen synthase kinase-3 alpha (Homo sapiens), sequence (P49840 2-483 limits assumed): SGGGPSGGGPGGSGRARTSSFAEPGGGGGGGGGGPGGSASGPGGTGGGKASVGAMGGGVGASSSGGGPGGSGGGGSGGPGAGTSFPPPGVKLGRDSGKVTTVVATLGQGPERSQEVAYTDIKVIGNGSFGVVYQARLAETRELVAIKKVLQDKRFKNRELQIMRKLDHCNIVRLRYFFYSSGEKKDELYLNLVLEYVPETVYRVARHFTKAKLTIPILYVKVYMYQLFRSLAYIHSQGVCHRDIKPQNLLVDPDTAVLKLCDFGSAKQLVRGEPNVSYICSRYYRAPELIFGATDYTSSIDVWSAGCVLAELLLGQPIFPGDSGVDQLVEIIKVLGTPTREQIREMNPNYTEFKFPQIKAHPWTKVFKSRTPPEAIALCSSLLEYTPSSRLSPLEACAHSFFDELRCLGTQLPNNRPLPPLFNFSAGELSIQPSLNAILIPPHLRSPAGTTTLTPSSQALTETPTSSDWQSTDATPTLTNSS

One may read the inhibition as the change of the read-out against control, counted positive when it falls. With `COC(=O)Nc1nc2ccc(Oc3ccc(NC(=O)Nc4cccc(Cl)c4)cc3)cc2[nH]1`, the inhibition was -1.09% in assay [1]; -1.75% in assay [2]; -2.75% in assay [3]; -1.02% in [4]; -0.33% in [5]; 1.12% in [6]. Also, the inhibition in assay [7] is -2.41%; in assay [8], 3.91%; in assay [9], 3.54%; in [10], 2.92%; in assay [11], 4.55%; in [12], -1.97%. For the same compound, the inhibition in assay [13] is -0.94%; in [14], 2.35%; in [15], 14.8%; in [16] it was 1.98%; in assay [17] it was 5.76%; in [18], 1.02%. Also, the results for the inhibition in [19] and in assay [20] were 1.55% and -0.95%, respectively.
Take `COc1cc2ncn(-c3cc(OCc4ccccc4C(F)(F)F)c(C(=O)N(C)C)s3)c2cc1OC`: the inhibition in assay [1] was 0.45%; in assay [2] it was 0.01%; in assay [3] it was 0.74%; in assay [4] it was 0.5%; in assay [5] it was 0.22%; in [6], -0.27%. Further, the inhibition in [7] is 2.19%; in assay [8], 0.04%; in assay [9], 1.19%; in assay [10] it was 0.03%; in assay [11], 1.99%; in assay [12] it was -1.93%. The inhibition was -0.02% in assay [13]; -0.52% in assay [14]; 2.66% in [15]; 1.07% in [16]; 2.1% in assay [17]; -1.73% in assay [18]. Besides, the inhibition in assay [19] was 0.92%; in [20], -0.18%.
Take `NC(=O)c1sc(-n2cnc3ccc(C(F)(F)F)cc32)cc1OCc1ccccc1Br`: the inhibition was 4.85% in assay [1]; 2.74% in assay [2]; 8.54% in assay [3]; -0.4% in [4]; 2.27% in assay [5]; 2.93% in assay [6]. Moreover, the inhibition in [7] was 4.03%; in assay [8], 1.26%; in assay [9] it was 7.48%; in [10], -0.61%; in assay [11] it was 3.8%; in assay [12], 0.1%. Moreover, the inhibition in assay [13] was 2.51%; in [14] it was 1.27%; in assay [15] it was 4.18%; in [16], 3.06%; in [17] it was 5.5%; in [18] it was 2.67%. Besides, the figures for the inhibition in assay [19] and in [20] were 4.49% and 3.25%, respectively.
Consider `N#Cc1c(NC(=O)CN2CCOCC2)sc2c1CCCC2`, for which the inhibition in assay [1] is 7.77%; in assay [2], 7.33%; in assay [3], 11%; in assay [4], 4.95%; in [5], 8.26%; in assay [6] it was 1.96%. The inhibition in assay [7] was determined as 4.75%; in assay [8] it was 10.6%; in assay [9], 9.38%; in [10], 11%; in assay [11], 7.42%; in assay [12], 6.67%. Moreover, the inhibition in assay [13] turned out to be 10.1%; in [14], 7.62%; in [15] it was 6.09%; in assay [16] it was 4.4%; in assay [17], 9.83%; in [18], 4.06%. For the same compound, the inhibition in [19] was determined as 4.79%; in assay [20], 3.09%.
On to `COc1cccc(-c2c[nH]c3c(N/N=C/c4ccncc4)ncnc23)c1`, for which the inhibition worked out at 14% in assay [1]; 16.1% in assay [2]; 58.5% in assay [3]; 11.3% in assay [4]; 50.5% in assay [5]; 11.7% in assay [6]. For the same compound, the inhibition was 57.8% in [7]; 78.9% in assay [8]; 83.5% in [9]; 76.6% in [10]; 83.5% in [11]; 5.99% in assay [12]. Besides, the inhibition in assay [13] was determined as 41.7%; in [14] it was 10.1%; in assay [15], 43.2%; in [16], 2.08%; in assay [17] it was 8.51%; in assay [18], 1.55%. Moreover, the inhibition in assay [19] is 5.09%; in assay [20] it was 1.78%.
Take `CCn1c(-c2nonc2N)nc2c(C#CC(C)(C)O)ncc(OC3CCNCC3)c21`: the inhibition in assay [1] is 0.2%; in assay [2], 1.61%; in assay [3], -0.11%; in assay [4] it was 0.14%; in assay [5], 1.34%; in assay [6] it was 2.3%. Further, the inhibition worked out at 3.89% in assay [7]; 12.3% in [8]; 48.9% in assay [9]; 10% in assay [10]; 51.8% in assay [11]; 0.21% in assay [12]. The inhibition in [13] was 4.91%; in [14], 1.04%; in assay [15], 2.64%; in assay [16], 4.13%; in [17], 6.93%; in assay [18], 4.51%. The inhibition in [19] was 7.43%; in assay [20] it was 4.27%.
`Fc1ccc(-c2nn3ccccc3c2-c2ccncc2)cc1`: the inhibition in assay [1] turned out to be 0.88%; in [2] it was 0.99%; in [3] it was 3.18%; in assay [4] it was 0.03%; in assay [5] it was 2.03%; in assay [6], 0.76%. Further, the inhibition in [7] is 1.76%; in assay [8] it was 1.02%; in assay [9], 6.14%; in [10], 1.33%; in [11], 10.7%; in assay [12], -1.55%. The inhibition is 0.97% in [13]; -0.72% in assay [14]; 0.37% in assay [15]; 4.3% in assay [16]; 25.4% in [17]; 0.83% in [18]. Moreover, the values for the inhibition in [19] and in assay [20] were 1.21% and 1.33%, respectively.
